# Screening results from PubChem BioAssay.
# Sampled rows, rich in hits. Any-hit rate of the full collection: about 5.7%.
# NPSR antagonist – blocks cAMP signaling of the human neuropeptide S receptor; hit rate 1% among 220,000; AID 1461; CHO-NPSR cells, cAMP TR-FRET, antagonist mode; Potency, µM (top dose mostly 38.3 µM), most hits filed as inhibitors; Q6W5P4; also: nearly all actives have a fitted effect of over 50% in size
# Target sequence (Q6W5P4 whole entry, looked up): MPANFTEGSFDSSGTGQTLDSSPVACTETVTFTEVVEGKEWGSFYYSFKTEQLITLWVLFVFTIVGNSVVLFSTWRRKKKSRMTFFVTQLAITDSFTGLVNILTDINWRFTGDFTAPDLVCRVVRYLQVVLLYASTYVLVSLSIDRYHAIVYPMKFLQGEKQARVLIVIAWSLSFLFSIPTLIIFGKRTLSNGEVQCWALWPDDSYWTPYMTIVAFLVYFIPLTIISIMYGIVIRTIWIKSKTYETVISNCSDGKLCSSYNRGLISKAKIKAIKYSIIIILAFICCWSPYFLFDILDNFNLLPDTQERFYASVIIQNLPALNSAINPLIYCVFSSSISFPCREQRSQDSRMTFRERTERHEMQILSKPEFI
# VP16 counter – inhibits Gal4-VP16 luciferase reporter, ROR gamma counter-screen; Drosophila S2 Gal4-VP16 UAS-luciferase, luminescence, 20 h; Potency, µM (top dose mostly 53.6 µM), actives largely listed as inhibitors; hit rate 3.5% among 310,000;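 also: Gal4-VP16 expression switched on by copper sulfate through the metallothionein promoter; nearly all actives have a fitted effect of over 50% in size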
# RORg inh – ROR gamma (mouse) transcription inhibition | P51450 | Drosophila S2 Gal4-RORgamma UAS-luciferase reporter, 20 h | Potency, µM (top dose mostly 53.6 µM), most hits filed as inhibitors | hit rate 5.4% among 310,000; also: nearly all actives have a fitted effect of over 60% in size
#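 Luminescence from a UAS-regulated Photinus luciferase reporter in stably transfected Drosophila Schneider cells is measured; decreased signal marks ROR gamma inhibition. Fusion expression is induced by 700 uM copper sulfate for 20 hr.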
# B2AR arrestin – agonists driving beta-arrestin recruitment to human beta2-adrenergic receptor; Potency, µM (titrated, usually from 46.1 µM), hits mostly activators; beta-arrestin recruitment to beta2AR, cell-based reporter; P07550; hit rate 0.02% among 330,000; also: nearly all actives have a fitted effect of over 65% in size
# Hits are given with their value; i = inactive; ? = inconclusive; nt = no result given; [ ] = dose if it differs, or a comment. Calls follow the shape of the dose curve; as a rule, active = well fitted curve in the direction sought with a large enough effect; inconclusive = small, poorly fitted or top-dose-only effect, or another doubt; inactive = no such curve, though single readings can be large; an effect the other way counts as inactive or inconclusive.
SMILES,NPSR antagonist,VP16 counter,RORg inh,B2AR arrestin
O=C(NCCC(=O)N(CCc1ccccc1)Cc1ccccc1)c1ccc([N+](=O)[O-])cc1,nt,nt,nt,i
CCCn1nnc(NC(=O)c2ccc(-c3cccc(Cl)c3)o2)n1,i,i,i,i
C(=N\Nc1nc2ccccc2s1)/c1ccc2c(c1)OCO2,i,7.1µM,7.9µM,i
COc1cc(O)c(C(CC(=O)N2CCCC(C)C2)c2ccc3c(c2)OCO3)c(OC)c1 (stereo not given),i,i,3.5µM,i
Cc1ccc(/C=C/C(=O)Nc2nc3ccccc3[nH]2)cc1,i,?,5.6µM,i
CCOC(=O)c1sc(NC(=O)c2cccc(S(=O)(=O)N3CCc4ccccc43)c2)c(C#N)c1C,i,5.6µM,?,i
COc1ccc(C(=O)N2CCN(Cc3ccccc3)CC2)cc1[N+](=O)[O-],nt,i,i,i
CCOC(=O)C1(Cc2ccccc2)CCN(Cc2nccn2CC)CC1,i,?,7.9µM,i
COc1ccccc1N(CC(=O)Nc1ccccc1C)S(C)(=O)=O,i,i,i,i
CCCN(CCC)c1nc(N)nc(-c2cc(Cl)ccc2OC)n1,i,i,16µM,i
Cc1cc(Br)ccc1NC(=O)CSCc1c(C)noc1C,nt,nt,nt,i
CC(=C/c1ccccc1)/C=N/n1c(C)n[nH]c1=S,nt,6.3µM,8.9µM,?
COc1cc(O)c(C(CC(=O)N2CCCCC2)c2ccc3c(c2)OCO3)c(OC)c1 (stereo not given),i,i,14µM,i
C=CCn1c(SCC(=O)c2ccc(O)c(O)c2)nnc1-c1cccc(OC)c1,nt,nt,nt,i
Cc1cc(C)cc(NC(=S)NCCSc2ccc(Cl)cc2)c1,i,5µM,2.8µM,i
COc1ccccc1CNc1ncnc2ccc(-c3cccc(C#N)c3)cc12,nt,i,?,nt
CCCn1c(C(C)C)n[nH]c1=S,i,i,i,i
CCNC(=S)N(Cc1ccccc1)Cc1nc2ccccc2c(=O)[nH]1,i,7.08µM,6.31µM,i
O=C(/C=C/c1cccs1)NC(=S)Nc1ccccc1,i,8.9µM,3.2µM,i
COc1ccc(-c2cc3nc4n(c(=O)c3s2)CCC4)cc1,i,1.6µM,?,i
CCn1cc(C(=O)NC(=S)Nc2ccccc2Br)cn1,nt,10µM,7.1µM,i
Cc1ccc(-c2cc(-c3cccs3)[nH]n2)c(O)c1,i,?,11.2µM,i
O=C(Cc1noc2ccccc12)NNC(=S)Nc1ccc(Cl)cc1,i,i,11µM,i
CCOc1cc(/C=N/NC(=O)c2c(-c3ccccc3)noc2C)ccc1O,i,i,i,i
CCN(CC)CCNCC(O)(c1ccc(Cl)cc1)c1ccc(Cl)cc1,?,i,i,i
SMILES,NPSR antagonist,VP16 counter,RORg inh,B2AR arrestin
COc1ccc(CCNc2ccc(N3C(=O)CC(C)C3=O)cc2[N+](=O)[O-])cc1 (stereo not given),i,i,i,i
COc1ccc(-c2[nH]ncc2Oc2ccccc2OC)c(O)c1,i,?,11µM,i
O=C(O)C(O)C(O)C(O)C(O)C(=O)O (stereo not given),nt,i,i,nt
CCC(CO)NC(=O)c1ccccc1C(F)(F)F (stereo not given),i,i,i,i
CC(C)CN(C(=O)CN(C)C(=O)c1ccco1)c1c(N)n(CC(C)C)c(=O)[nH]c1=O,nt,nt,nt,i
Cc1ccc2ncccc2c1NC(=S)NC(=O)c1ccccc1,i,i,8.9µM,i
Cc1cc(=O)[nH]c(/N=C(\N)Nc2ccc(SC(F)F)cc2)n1,i,i,i,i
COc1ccc(OCC(=O)N2CCN(S(=O)(=O)c3ccccc3[N+](=O)[O-])CC2)cc1,i,i,?,i
CC1Cn2c(nnc2C23CC4CC(CC(C4)C2)C3)S1 (stereo not given),i,i,i,i
Cc1cc(-c2ccccc2)c2ccc(NC(=O)C(C)(C)C)nc2n1,nt,?,11µM,i
O=C(NC1CCCCC1)C1COc2ccccc2O1 (stereo not given),nt,nt,nt,i
Cc1cccc(N(CC(=O)NCC2CCCO2)C(=O)CNS(=O)(=O)c2ccc(Cl)cc2)c1 (stereo not given),nt,i,i,i
Cc1ccsc1/C=C1\Oc2cc(OCC(=O)c3ccccc3)ccc2C1=O,i,?,15.8µM,i
COc1cccc2sc(NN)nc12,i,22.4µM,12.6µM,i
N#Cc1ccc(CN2CCC3(CC2)CCN(C(=O)c2ccncc2)CC3)cc1,nt,i,i,nt
O=C(Nc1cccc(S(=O)(=O)N2CCCC2)c1)c1ccc2c(=O)n3c(nc2c1)CCCCC3,i,i,i,i
N#Cc1ccccc1NC(=O)CSc1nnc(-c2ccccc2O)n1-c1ccccc1,i,?,12.6µM,i
O=C(N/N=C(/CC(=O)c1cccs1)C(F)(F)F)c1ccc(O)cc1,i,?,18µM,i
COc1ccc(C=C2C(=O)c3ccccc3C2=O)cc1O,i,?,?,i
CC(=O)c1cccc(NC(=O)c2ccc3c(=O)n4c(nc3c2)CCCCC4)c1,i,5µM,2.5µM,i
CCOC(=O)C1C(C(=O)OC)=C(CC(C)C)c2ccccc2N1S(=O)(=O)C(F)(F)F (stereo not given),nt,i,i,nt
COc1ccc(-c2cn(CCC(=O)O)c(C)n2)cc1,nt,nt,nt,i
Cc1ccc(S(=O)(=O)NCC23C=CC(O2)C2C(=O)N(c4ccccc4)C(=O)C23)cc1 (stereo not given),i,?,8.9µM,i
COc1ccc(C(=O)N/N=C\c2ccoc2)cc1,nt,i,i,i
Cc1ccc(Nc2nc(=O)c3cccnc3s2)cc1,i,i,i,i
SMILES,NPSR antagonist,VP16 counter,RORg inh,B2AR arrestin
Cc1cccnc1CCNC(=O)c1ccc(OC2CCN(Cc3ccccn3)CC2)cc1,nt,?,14µM,i
COc1ccccc1CCn1c(=O)c(-c2cccc(Cl)c2)nc2cncnc21,nt,i,i,nt
CCN(c1ccccc1)S(=O)(=O)c1ccc(C(=O)Nc2cc(C)ccn2)cc1,nt,nt,nt,i
Cc1oc(=O)oc1CN1CCN(c2cc3c(cc2F)c(=O)c(C(=O)O)c2n3C(C)S2)CC1 (stereo not given),nt,i,i[10 µM],nt
CC(C1CC2CCC1C2)n1c(-c2ccco2)n[nH]c1=S (stereo not given),i,6.3µM,1.3µM,i
CSc1cc(C)c(OCC(=O)Nc2ccc(NC(C)=O)cc2)c(C)c1,i,i,i,i
O=C1CCC(C(=O)N2CCCCCC2)CN1CCc1ccc(Cl)cc1 (stereo not given),nt,i,i,i
Cc1ccc(N2C(=O)CC(Sc3nccc(C)n3)C2=O)cc1 (stereo not given),nt,?,18µM,i
COc1ccc(C2=Nn3c(nnc3-c3ccccc3O)SC2)cc1OC,nt,i,i,nt
